Several values for one entry are separate records, joined by “and”; a condition that tells them apart may be missing. Equal values may be shown once. Inconclusive results are not listed. Some compounds were tested as several samples or in several runs, with calls that do not always agree. Activity calls are given as the source filed them. The calls were made as follows, unless noted: active = hit-call score of the fitted dose curve at least 0.9, where 1 is the maximum; inactive = score below 0.9.
Key:
[1] = biological target: human RAR-related Orphan Receptor gamma (RORg), RORC (gene 6097) (UniProt P51449); assay: ATG_RORg_TRANS: Attagene TRANS-FACTORIAL HepG2 Assay for human RAR-related Orphan Receptor gamma (RORg) (AID 2283011; active = hit-call score of the fitted dose curve at least 0.9, where 1 is the maximum)
human RAR-related Orphan Receptor gamma (RORg), RORC (gene 6097), sequence (P51449 whole entry, looked up, the tested form may be a part): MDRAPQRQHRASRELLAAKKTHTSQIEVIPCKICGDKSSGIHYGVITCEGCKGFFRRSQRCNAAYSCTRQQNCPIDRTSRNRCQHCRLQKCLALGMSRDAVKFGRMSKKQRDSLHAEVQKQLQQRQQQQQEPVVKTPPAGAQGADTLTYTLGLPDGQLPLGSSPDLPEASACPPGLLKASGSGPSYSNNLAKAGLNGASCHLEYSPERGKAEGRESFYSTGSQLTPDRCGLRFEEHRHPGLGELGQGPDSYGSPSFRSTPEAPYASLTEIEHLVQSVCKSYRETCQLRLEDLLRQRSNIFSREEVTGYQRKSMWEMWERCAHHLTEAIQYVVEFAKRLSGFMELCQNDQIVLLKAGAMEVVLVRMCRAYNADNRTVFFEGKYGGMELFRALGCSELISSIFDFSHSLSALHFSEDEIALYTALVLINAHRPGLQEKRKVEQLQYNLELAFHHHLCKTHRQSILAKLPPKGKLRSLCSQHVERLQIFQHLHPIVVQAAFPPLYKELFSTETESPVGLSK
Outline: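 First, HepG2 liver cells were transfected with GAL4-UAS-driven reporter constructs and the RORg-Gal4 fusion. Next, they were treated with chemical for 24 h. Finally, reporter mRNA was quantified by RT-PCR and capillary electrophoresis, with upward activity fitted against DMSO.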

[2] = biological target: Retinoic acid receptor RXR-alpha (Homo sapiens) (UniProt P19793); assay: ATG_RXRa_TRANS: Attagene TRANS-FACTORIAL HepG2 Assay for human Retinoid X Receptor alpha (RXRa) (AID 2283012; active = hit-call score of the fitted dose curve at least 0.9, where 1 is the maximum)
Retinoic acid receptor RXR-alpha (Homo sapiens), sequence (P19793 whole entry, looked up, the tested form may be a part): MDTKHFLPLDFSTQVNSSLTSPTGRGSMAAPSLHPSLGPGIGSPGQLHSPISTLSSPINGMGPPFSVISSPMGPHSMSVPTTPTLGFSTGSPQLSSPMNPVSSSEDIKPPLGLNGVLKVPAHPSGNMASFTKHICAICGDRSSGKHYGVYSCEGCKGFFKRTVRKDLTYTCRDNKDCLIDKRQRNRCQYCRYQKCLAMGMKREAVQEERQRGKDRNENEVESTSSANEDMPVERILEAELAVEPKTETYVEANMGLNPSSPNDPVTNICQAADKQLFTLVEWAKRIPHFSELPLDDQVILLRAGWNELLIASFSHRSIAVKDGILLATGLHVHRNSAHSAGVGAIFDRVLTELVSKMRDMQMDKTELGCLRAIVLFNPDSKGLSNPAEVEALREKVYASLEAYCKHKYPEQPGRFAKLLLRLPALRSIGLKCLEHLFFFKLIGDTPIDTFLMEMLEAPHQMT
Outline: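 HepG2 cells transiently transfected with multiplexed GAL4-UAS reporter units and chimeric NR-GAL4 fusions, dosed 24 h. Reporter mRNA measured by RT-PCR, FAM labelling, HpaI digestion and capillary electrophoresis; gain-of-signal fitted relative to DMSO baseline.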

[3] = biological target: human Retinoid X Receptor beta (RXRb), RXRB (gene 6257) (UniProt P28702); assay: ATG_RXRb_TRANS: Attagene TRANS-FACTORIAL HepG2 Assay for human Retinoid X Receptor beta (RXRb) (AID 2283013; active = hit-call score of the fitted dose curve at least 0.9, where 1 is the maximum)
human Retinoid X Receptor beta (RXRb), RXRB (gene 6257), sequence (P28702 whole entry, looked up, the tested form may be a part): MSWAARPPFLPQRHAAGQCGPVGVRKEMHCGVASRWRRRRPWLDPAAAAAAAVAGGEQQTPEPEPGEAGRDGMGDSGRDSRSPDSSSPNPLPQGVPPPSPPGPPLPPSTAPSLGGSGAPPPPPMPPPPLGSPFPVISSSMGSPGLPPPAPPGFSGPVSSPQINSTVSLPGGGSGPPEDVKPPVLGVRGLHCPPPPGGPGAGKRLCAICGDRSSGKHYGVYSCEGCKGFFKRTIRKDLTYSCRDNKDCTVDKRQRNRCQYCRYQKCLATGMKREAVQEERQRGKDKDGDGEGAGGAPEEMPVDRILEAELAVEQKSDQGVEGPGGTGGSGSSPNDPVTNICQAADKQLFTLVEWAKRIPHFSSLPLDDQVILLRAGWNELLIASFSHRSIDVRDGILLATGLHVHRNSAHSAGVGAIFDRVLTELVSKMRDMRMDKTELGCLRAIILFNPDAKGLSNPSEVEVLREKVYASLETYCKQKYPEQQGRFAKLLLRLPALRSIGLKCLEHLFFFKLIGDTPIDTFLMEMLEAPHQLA
Outline: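 HepG2 cells transiently transfected with multiplexed reporter units driven by GAL4-UAS and exogenous chimeric NR-Gal4 proteins; treated 24 h. Reporter mRNA measured by RT-PCR, 6-FAM labelling and capillary electrophoresis; gain-of-signal fitted versus DMSO baseline.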

[4] = read-out: E-selectin (Homo sapiens) (UniProt P16581); assay: BSK_3C_Eselectin: BioMAP Diversity Plus: 3C Assay for Eselectin Biomarker Activity (AID 2283015); conditions: primary human endothelial cells (HUVEC); actives raise or lower the signal
Outline: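 ELISA read-out of E-selectin on endothelial monolayers after 24 h chemical treatment. Human umbilical vein primary cells served as the system, with DMSO defining baseline activity for bidirectional fitting.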

[5] = read-out: Interleukin-1 alpha (IL1a), IL1A (gene 3552); assay: BSK_BE3C_IL1a: BioMAP Diversity Plus: BE3C Assay for Interleukin-1 alpha (IL1a) Biomarker Activity (AID 2283016); conditions: primary human bronchial epithelial cells; actives raise or lower the signal
Outline: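 Human primary bronchial epithelial cells (BE3C system) were dosed with compound and IL-1a measured by ELISA 24 h later. Activity was fitted bidirectionally against DMSO baseline; cytotoxicity was tracked in parallel cultures by SRB total-protein staining.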

[6] = read-out: Monocyte Chemoattractant Protein-1 (MCP1), CCL2 (gene 6347); assay: BSK_3C_MCP1: BioMAP Diversity Plus: 3C Assay for Monocyte Chemoattractant Protein-1 (MCP1) Biomarker Activity (AID 2283017); conditions: primary human endothelial cells (HUVEC); actives raise or lower the signal
Outline: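 ELISA read-out of MCP-1 from human umbilical vein endothelial cell cultures harvested 24 h post-dosing. Gain or loss of signal was fitted relative to DMSO.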

[7] = read-out: Monocyte Chemoattractant Protein-1 (MCP1), CCL2 (gene 6347); assay: BSK_4H_MCP1: BioMAP Diversity Plus: 4H Assay for Monocyte Chemoattractant Protein-1 (MCP1) Biomarker Activity (AID 2283018); conditions: primary human endothelial cells (HUVEC); actives raise or lower the signal
Outline: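 Human umbilical vein endothelial cells (4H system) dosed with chemical; MCP-1 measured by ELISA 24 h after dosing. Bidirectional curve fitting against DMSO negative control as baseline; parallel SRB total-protein staining tracks overt cytotoxicity.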

[8] = read-out: Human Leukocyte Antigen - DR isotype (HLADR), HLA-DRA (gene 3122); assay: BSK_3C_HLADR: BioMAP Diversity Plus: 3C Assay for Human Leukocyte Antigen - DR isotype (HLADR) Biomarker Activity (AID 2283019); conditions: primary human endothelial cells (HUVEC); actives raise or lower the signal
Outline: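 ELISA readout of surface HLA-DR on human umbilical vein endothelium, taken 24 h after chemical treatment. Gain- and loss-of-signal were both fitted relative to DMSO.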

[9] = read-out: Interleukin-8 (IL8), CXCL8 (gene 3576); assay: BSK_3C_IL8: BioMAP Diversity Plus: 3C Assay for Interleukin-8 (IL8) Biomarker Activity (AID 2283020); conditions: primary human endothelial cells (HUVEC); actives raise or lower the signal
Outline: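 Primary human umbilical vein endothelial cells (3C system) were exposed to test chemical for 24 h, then IL-8 was quantified by ELISA. Responses were fitted bidirectionally against DMSO vehicle as baseline.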

[10] = biological target: human Thyroid Receptor alpha (THRa1), THRA (gene 7067) (UniProt P10827); assay: ATG_THRa1_TRANS: Attagene TRANS-FACTORIAL HepG2 Assay for human Thyroid Receptor alpha (THRa1) (AID 2283014; active = hit-call score of the fitted dose curve at least 0.9, where 1 is the maximum)
human Thyroid Receptor alpha (THRa1), THRA (gene 7067), sequence (P10827 whole entry, looked up, the tested form may be a part): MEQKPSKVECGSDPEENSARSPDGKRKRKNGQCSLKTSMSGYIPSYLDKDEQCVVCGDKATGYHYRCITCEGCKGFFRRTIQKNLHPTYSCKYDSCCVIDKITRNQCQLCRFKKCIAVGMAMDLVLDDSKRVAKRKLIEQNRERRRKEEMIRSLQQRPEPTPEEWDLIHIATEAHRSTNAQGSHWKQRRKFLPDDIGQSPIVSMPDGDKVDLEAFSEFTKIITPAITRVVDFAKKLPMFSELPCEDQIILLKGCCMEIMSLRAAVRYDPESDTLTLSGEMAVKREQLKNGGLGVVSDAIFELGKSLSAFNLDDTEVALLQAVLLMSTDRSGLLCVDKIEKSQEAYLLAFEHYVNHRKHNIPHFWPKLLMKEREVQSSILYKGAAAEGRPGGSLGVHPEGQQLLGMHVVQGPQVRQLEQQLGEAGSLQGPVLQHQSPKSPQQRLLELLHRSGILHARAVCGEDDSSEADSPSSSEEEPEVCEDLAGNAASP
Outline: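 Reporter transcript induction, read by capillary electrophoresis of 6-FAM-labelled RT-PCR products, reflects activity of a transfected THRa1-Gal4 fusion in HepG2 liver cells. Cells were dosed for 24 h; activity was fitted in the positive direction against DMSO.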

Measured: AC50

E-selectin (Homo sapiens), sequence (P16581 whole entry, looked up): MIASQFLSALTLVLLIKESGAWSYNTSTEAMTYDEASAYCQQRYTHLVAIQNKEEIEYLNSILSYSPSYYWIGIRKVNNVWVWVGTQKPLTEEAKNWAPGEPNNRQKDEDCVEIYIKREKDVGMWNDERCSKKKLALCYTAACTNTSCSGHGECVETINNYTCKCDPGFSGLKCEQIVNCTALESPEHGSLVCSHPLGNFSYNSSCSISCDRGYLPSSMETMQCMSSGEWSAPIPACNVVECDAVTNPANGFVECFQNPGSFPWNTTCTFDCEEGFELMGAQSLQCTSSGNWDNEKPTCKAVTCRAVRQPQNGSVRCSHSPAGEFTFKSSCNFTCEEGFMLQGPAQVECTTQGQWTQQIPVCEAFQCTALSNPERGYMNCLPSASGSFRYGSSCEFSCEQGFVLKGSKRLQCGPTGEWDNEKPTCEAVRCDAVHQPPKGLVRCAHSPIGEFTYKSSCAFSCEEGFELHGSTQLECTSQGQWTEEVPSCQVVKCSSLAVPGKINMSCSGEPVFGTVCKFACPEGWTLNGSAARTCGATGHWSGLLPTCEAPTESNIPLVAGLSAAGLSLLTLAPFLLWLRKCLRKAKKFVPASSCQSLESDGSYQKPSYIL

CCOC(=O)C(C)Oc1ccc(Oc2cnc3cc(Cl)ccc3n2)cc1 (stereo not drawn)
not listed: [10]
inactive: all other assays above

CC(=O)S[C@@H]1CC2=CC(=O)CC[C@]2(C)[C@H]2CC[C@@]3(C)[C@@H](CC[C@@]34CCC(=O)O4)[C@H]12
active: [4] 20 µM | [6] 27.7 µM | [7] 20 µM | [8] 26.3 µM | [9] 18.9 µM
inactive: [1] | [2] | [10] | [5]

CCSC(=O)N(CC(C)C)CC(C)C
not listed: [10]
inactive: all other assays above

COC(=O)CSc1cc(N=c2sc(=O)n3n2CCCC3)c(F)cc1Cl
not listed: [1] | [3]
inactive: all other assays above

COC(=O)c1c(Cl)nn(C)c1S(=O)(=O)NC(=O)Nc1nc(OC)cc(OC)n1
not listed: [1] | [2] | [3]
inactive: all other assays above

CCCCCCC(C)OC(=O)COc1nc(F)c(Cl)c(N)c1Cl (stereo not drawn)
active: [4] 31.4 µM | [6] 30.8 µM | [7] 32.3 µM | [8] 31.6 µM | [9] 36.5 µM
inactive: [5]

C#C[C@]1(O)CC[C@H]2[C@@H]3CCC4=CC(=O)CC[C@@H]4[C@H]3CC[C@@]21CC
active: [8] 20 µM
not listed: [1]
inactive: all other assays above

COC(=O)c1ccc(CNS(C)(=O)=O)cc1S(=O)(=O)NC(=O)Nc1nc(OC)cc(OC)n1
not listed: [2]
inactive: all other assays above

COC(=O)c1ccccc1S(=O)(=O)NC(=O)Nc1nc(OC(F)F)cc(OC(F)F)n1
inactive: [4] | [5] | [6] | [7] | [8] | [9]

c1ccc(Nc2ccccc2)cc1
active: [8] 13.5 µM
not listed: [1] | [10]
inactive: all other assays above

C=CCOC(Cn1ccnc1)c1ccc(Cl)cc1Cl (stereo not drawn)
active: [7] 27.7 µM | [8] 13.6 µM
not listed: [2] | [10]
inactive: all other assays above

CCCCOC(=O)[C@@H](C)Oc1ccc(Oc2ccc(C(F)(F)F)cn2)cc1
not listed: [1]
inactive: all other assays above

CCCOC(=O)NCCCN(C)C
not listed: [1] | [10]
inactive: all other assays above

CSC(=O)c1cccc2nnsc12
not listed: [1] | [2]
inactive: all other assays above

CCOC(=O)C(C)Oc1ccc(Oc2nc3ccc(Cl)cc3o2)cc1 (stereo not drawn)
active: [6] 20 µM | [8] 20 µM
not listed: [1]
inactive: all other assays above

COC(=O)c1ccccc1C(=O)O
active: [8] 9.98 µM
not listed: [1] | [2] | [3]
inactive: all other assays above

CCOC(=O)NCCOc1ccc(Oc2ccccc2)cc1
active: [4] 21.3 µM | [6] 28.5 µM | [7] 18.7 µM | [8] 25.5 µM | [9] 15 µM
inactive: [2] | [3] | [10] | [5]

CCCN(CCC)c1c([N+](=O)[O-])cc(C(F)(F)F)c(N)c1[N+](=O)[O-]
active: [4] 14.9 µM | [5] 31.3 µM | [6] 29.4 µM | [7] 29.7 µM | [8] 18.4 µM | [9] 32.9 µM
inactive: [1] | [10]

CC(C)CCCCCCc1ccc(O)cc1
inactive: [10]
active: [2] 12.3 µM [middle of 4 runs] | [4] 8.72 µM | [5] 26.7 µM | [6] 9.8 µM | [7] 7.07 µM | [8] 9.6 µM | [9] 8.35 µM

COc1c(Cl)ccc(Cl)c1C(=O)O
not listed: [1] | [3]
inactive: all other assays above

COC(=O)c1ccc(I)cc1S(=O)(=O)NC(=O)Nc1nc(C)nc(OC)n1
inactive: [4] | [5] | [6] | [7] | [8] | [9]

COC(=O)c1cccc(C)c1S(=O)(=O)NC(=O)Nc1nc(OCC(F)(F)F)nc(N(C)C)n1
not listed: [1] | [3]
inactive: all other assays above

CCCOC(=O)c1ccc(C(=O)OCCC)nc1
not listed: [1]
inactive: all other assays above

CCOC(=O)[C@H](C)Oc1ccc(Oc2nc3ccc(Cl)cc3o2)cc1
active: [8] 7.25 µM
not listed: [1] | [10]
inactive: all other assays above

O=C(Nc1ccc([N+](=O)[O-])cc1Cl)c1cc(Cl)ccc1O
inactive: [10] | [4] | [6] | [9]
active: [5] 0.148 µM | [8] 0.169 µM

CCOC(=O)c1ccc(O)cc1
not listed: [1]
inactive: all other assays above

CCCCC(CC)CN1C(=O)C2C3C=CC(C3)C2C1=O (stereo not drawn)
active: [7] 19.2 µM | [8] 30.6 µM
not listed: [1] | [10]
inactive: all other assays above

CC(C)(c1ccc(O)cc1)c1ccc(O)cc1
active: [3] 4.19 nM
inactive: [2] | [3] | [10] | [4] | [5] | [6] | [7] | [8] | [9]

CCNc1nc(N)nc(Cl)n1
not listed: [1]
inactive: all other assays above

COc1nc(C)nc(NC(=O)NS(=O)(=O)c2ccccc2OCCCl)n1
not listed: [1] | [10]
inactive: all other assays above

CC(=O)[C@H]1CC[C@H]2[C@@H]3CCC4=CC(=O)CC[C@]4(C)[C@H]3CC[C@]12C
active: [4] 10.1 µM | [6] 8.12 µM | [7] 12.7 µM | [8] 20 µM | [9] 20 µM
inactive: [2] | [5]

O=C(c1ccccc1)C1CCCCC1
active: [3] 121 µM and 57 µM and 100 µM
inactive: [2] | [3] | [10] | [4] | [5] | [6] | [7] | [8] | [9]

S=C([S-])NCCNC(=S)[S-].[Mn+2]
active: [8] 29.7 µM
not listed: [1] | [3]
inactive: all other assays above

Reference: PubChem BioAssay (EPA / NIEHS)
